From PubChem BioAssay AID1903 (Southern Research Specialized Biocontainment Screening …, 2009) come the findings set out here.

Screen size: about 310,000 compounds; about 1,200 (0.39%) were called active. These entries were drawn from the full list. Results with a measured potency or affinity are listed apart. A number with no mark means an inactive call. The rule behind the calls is not given here.

In the experiment the target is Large T antigen (Simian virus 40) (UniProt P03070). Kind of experiment: TAg ATPase/helicase activity blockers – biochemical (AID 1903). Conditions: SV40 large T antigen ATPase/helicase inhibition assay; at 20 µM; active compounds read high.
Chain of Large T antigen (Simian virus 40) (P03070 whole entry, looked up): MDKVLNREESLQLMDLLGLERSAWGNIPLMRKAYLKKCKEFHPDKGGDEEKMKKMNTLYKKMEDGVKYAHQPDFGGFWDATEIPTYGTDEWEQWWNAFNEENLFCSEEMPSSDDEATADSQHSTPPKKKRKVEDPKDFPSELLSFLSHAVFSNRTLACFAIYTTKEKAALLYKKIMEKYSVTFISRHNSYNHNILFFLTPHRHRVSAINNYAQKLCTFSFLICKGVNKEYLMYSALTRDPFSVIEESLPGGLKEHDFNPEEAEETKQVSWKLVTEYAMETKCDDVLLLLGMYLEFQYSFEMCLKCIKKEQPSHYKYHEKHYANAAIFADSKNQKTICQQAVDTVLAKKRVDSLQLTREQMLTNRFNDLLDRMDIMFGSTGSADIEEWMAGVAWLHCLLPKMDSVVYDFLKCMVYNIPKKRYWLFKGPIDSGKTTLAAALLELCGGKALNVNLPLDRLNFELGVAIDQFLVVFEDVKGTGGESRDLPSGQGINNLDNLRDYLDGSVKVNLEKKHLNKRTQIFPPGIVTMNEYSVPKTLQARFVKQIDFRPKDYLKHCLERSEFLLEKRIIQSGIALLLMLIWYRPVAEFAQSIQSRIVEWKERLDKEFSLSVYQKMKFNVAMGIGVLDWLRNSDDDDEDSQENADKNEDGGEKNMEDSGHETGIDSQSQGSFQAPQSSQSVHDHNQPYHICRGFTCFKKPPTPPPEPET
Usually inhibition stands for the change of the read-out against control, counted positive when it falls. `COc1cc(/C=N/n2cnnc2)ccc1OC(=O)c1cccnc1`: the inhibition is 27.4%. Consider `CCOc1cc(/C=N/NC(=O)C(=O)N/N=C/c2ccc(O)c(OCC)c2)ccc1O`, for which the inhibition is 8.63%.

With `COc1ccccc1/C=N/NC(=O)CC(=O)NCCc1ccccc1`, the inhibition was 9.39%. Turning to `CCOc1ccc(/C=N\NC(=O)CC(=O)NCCc2ccccc2)cc1`, the inhibition is 4.85%. In the case of `COc1cc(/C=N/n2cnnc2)ccc1OC(=O)c1ccco1`, the inhibition is 24.8%. For `COc1ccc(/C=N/NC(=O)CC(=O)NCCc2ccccc2)cc1OC`, the inhibition was -5.15%. In the case of `Cc1ccc(/C=N\NC(=O)CC(=O)NCCc2ccccc2)cc1` it was 7.24%.

As for `CCOc1cc(/C=N/NC(=O)C2CCCC2)ccc1O`, the inhibition is 36.2%. With `CC(Nc1c[nH]c(=O)[nH]c1=O)c1ccccc1` (stereo not given), the inhibition is 28.4%. With `N#CC1=C(N)N2C(=C(C#N)C13CCCCC3)SC1CCCCC12O` (stereo not given), the inhibition was 2.16%. For the compound `CCc1cc(Cn2nc(-c3ccccc3)cc2C(=O)NCc2ccccc2OC)on1`, the inhibition is 2.01%. For `COc1ccccc1CC(NC(C)=O)C(=O)N1CCN(C(=O)Nc2ccccc2Cl)CC1` (stereo not given), the inhibition was 11.4%. In the case of `Cc1ccc(NC(=O)c2ccc3nsnc3c2)c(C)c1` it was 3.08%; in that of `O=C(NC(C1CC1)C1CC1)C1CCC(=O)N(CCCN2CCCC2=O)C1` (stereo not given), 8.58%; in that of `FC(F)(F)c1cccc(Nc2nc(N3CCOCC3)nc(N3CCOCC3)n2)c1`, 6.77%. In the case of `COc1ccc(/C=C2\CCC(C3CCCC3)C2=O)c(OC)c1OC` (stereo not given) it was 15.3%; in that of `Cc1ccc(S(=O)(=O)Nc2ccc(Oc3cccnc3)nc2)cc1`, 9.11%. Then `CC(=O)Nc1ccc(SC[C@H](c2ccccc2)N2CCN(CCc3ccccc3)CCC2=O)cc1`, with 16.3%; and `COc1ccc(-c2nnc(-c3cc4ccccc4oc3=O)o2)cc1`, with -1.16%.

In the case of `O=C(C1CCCN(Cc2cccc(Cl)c2)C1)N1CCCCC1` (stereo not given), the inhibition is 2.11%.

For the compound `COc1cc(SC)ccc1C(=O)Nc1ncc(Cl)cc1Cl`, the inhibition is -2.54%. In the case of `CNC(=S)N/N=C/c1cn(CCOc2ccc(OC)cc2)c2ccccc12` it was 6.11%. In the case of `Cc1c(CN(C)C)c2c(n1Cc1ccccc1)C(=O)c1ccccc1-2` it was 2.92%; in that of `CCOc1cc(/C=N/n2cnnc2)cc(Br)c1O`, 23.3%. Consider `CCOc1cc(/C=N/n2c(C)nnc2C)ccc1O`, for which the inhibition was 27.2%. In the case of `Clc1ccccc1Cn1nc(-c2ccccc2)nc1-c1ccccc1` it was 1.23%; in that of `Cn1ccnc1SCC(=O)Nc1cc(C(F)(F)F)ccc1N1CCOCC1`, 7.01%. Then `COC(=O)c1ccc2c(=O)n(-c3ccc(OC)cc3)c(=S)[nH]c2c1`, with 6.42%; and `O=C(COC(=O)CCC1CCCC1)NCc1ccc(Cl)cc1`, with 17.3%. Take `COC(=O)c1cn(CCOc2ccccc2F)c2ccccc12`: the inhibition was 1.53%. As for `O=[N+]([O-])c1cn(Cc2ccc(Cl)cc2)cn1`, the inhibition is 1.06%. Then `Cc1cccc(N2C(=O)/C(=C\c3ccc(C(=O)O)cc3)c3ccccc3C2=O)c1`, with 36.5%; and `CCOc1cc(/C=C2\C(=O)N(c3cccc(C(F)(F)F)c3)C(=O)c3ccccc32)ccc1O`, with 9.18%.

As to `CC(C)c1nnc(NC(=O)c2cccnc2)s1`, the inhibition is 2.86%. With `OC1CCN(C(=S)Nc2ccc(Oc3ccccc3)cc2)CC1`, the inhibition is -15.6%. As for `O=C(Nc1ccccc1)NC1(C(=O)N2CCC(O)CC2)CCCCC1`, the inhibition was 4.76%. For `C/C(=N\NC(=O)C(C)Sc1ccccc1)C(C)(C)C` (stereo not given), the inhibition is 17.5%. As for `CC(CCc1ccc(O)cc1)NCc1ccc(Br)cc1` (stereo not given), the inhibition was 3.95%. Take `OCCc1ccc(O)cc1`: the inhibition is 27%. Then `N/C(=N\OC(=O)Cc1cccs1)c1cccc([N+](=O)[O-])c1`, with 3.85%. Take `COc1cc(Br)c(C2C(C#N)=C(N)Oc3n[nH]c(-c4cccnc4)c32)cc1OC` (stereo not given): the inhibition is 18.6%. With `COc1cc(OC)cc(C2C(C#N)=C(N)Oc3n[nH]c(-c4cccnc4)c32)c1` (stereo not given), the inhibition is 16.8%. In the case of `COc1cc(OC)c2c(c1)C(=O)OC2OC` (stereo not given) it was 2.96%. For `CC(NC(=O)CS(=O)(=O)c1ccccc1)c1ccccc1` (stereo not given), the inhibition was 25%.

In the case of `O=C(c1ccc2ncsc2c1)N1CCN(c2ccccc2Cl)CC1`, the inhibition is 11.3%. As for `O=C(c1ccc2ccccc2c1)N1CCN(c2ccccc2)CC1`, the inhibition is 10.3%.

In the case of `O=C(c1ccc2ccccc2c1)N1CCCC1`, the inhibition is 0.92%. As to `O=C(c1cccc(-c2ccc(O)cc2)c1)N1CCN(c2ccc(F)cc2)CC1`, the inhibition is 1.57%. In the case of `O=C(c1ccc2ncsc2c1)N1CCCCC1` it was 18.2%; in that of `COc1ccc(-c2cccc(C(=O)N3CCOCC3)c2)cc1`, 9.81%. Consider `CCOC(=O)c1nn(-c2ccc(F)cc2)c(=O)cc1OCC(=O)N1CCN(c2ccccc2)CC1`, for which the inhibition is 5.17%.

Regarding `CCN(CC)C(=O)C[n+]1ccc(C(N)=O)cc1`, the inhibition is 4.68%. Turning to `Fc1ccccc1/C=N/n1c(COc2ccccc2)n[nH]c1=S`, the inhibition is 6%. As to `Cc1cc(Br)cc(Cl)c1OCC(=O)NC(=O)NCc1ccccc1`, the inhibition was 1.39%. With `CCN1C(=O)[C@H]2[C@@H](c3ccc(C)cc3)N3C(=O)N(c4ccc(C(F)(F)F)cc4)C(=O)[C@@]3(Cc3ccccc3)[C@H]2C1=O`, the inhibition is 4.67%.

On to `CC(C)C[C@H](NC(=O)CCn1nnc2ccccc2c1=O)C(=O)O`, for which the inhibition is 9.82%. Consider `O=C(O)CNC(=S)N(Cc1ccccc1F)C1CCCCC1`, for which the inhibition was 4.15%. Then `O=C(Oc1ccc(-c2cnc3ccccc3n2)cc1)c1cccc([N+](=O)[O-])c1`, with 3.96%; and `O=C(Oc1ccc(-c2cnc3ccccc3n2)cc1)c1cc([N+](=O)[O-])ccc1Cl`, with 7.12%; and `COCC(C)NC(=O)c1noc2c1CCc1cc(OC)ccc1-2` (stereo not given), with -0.97%. Take `CCOc1ccc(NCc2cc3cc(OC)ccc3[nH]c2=O)cc1`: the inhibition was 28.1%.

Consider `Cc1ccc2nc(-c3ccccc3N)[nH]c2c1`, for which the inhibition was -2.07%.

For the compound `Cc1ccc2nc(-c3cccc(N)c3)[nH]c2c1`, the inhibition is 5.37%. Then `CCOC(=O)c1c(S(=O)(=O)NCc2ccc(C)o2)c(C)n(C)c1C`, with 2.28%; and `COc1ccc(CCC(=O)Nc2ccc(N3CCOCC3)cc2)cc1`, with 8.67%. Turning to `COc1ccc(OCC(=O)Nc2ccc(N3CCOCC3)cc2)cc1`, the inhibition is 12.4%. For the compound `CC(C)c1ccc(CNc2ccc(N3CCOCC3)cc2)cc1`, the inhibition is 9.24%. Take `c1cc(CNc2ccc(N3CCOCC3)cc2)ccn1`: the inhibition is 1.95%. In the case of `COc1cccc2cc(C(=O)N(Cc3cccs3)CC3CCCO3)c(=O)oc12` (stereo not given) it was 5.05%; in that of `CCn1cc(C2=NC(c3ccccc3)CO2)c2ccccc21` (stereo not given), 14.4%; in that of `Cc1ccc(Sc2ncnc(N)c2[N+](=O)[O-])cc1`, 2.16%. In the case of `CNc1cc(Cl)nc(SC)n1` it was 5.2%. Then `CSc1nc(Cl)cc(Nc2ccccc2N)n1`, with 22%; and `CCNC(=O)O/N=C1\CCCCC1c1ccc([N+](=O)[O-])cc1[N+](=O)[O-]` (stereo not given), with 11.8%; and `O=C1NN(c2ccccc2)C(=O)/C1=C\c1coc2ccc(O)cc2c1=O`, with 51.3%. As to `N#C/C(=C\c1coc2ccccc2c1=O)C(N)=S`, the inhibition was 11.5%. Then `COc1ccc(CCNC(=O)C/C(C)=N/NC(=O)C23CC4CC(CC(C4)C2)C3)cc1OC`, with 5.44%; and `COc1ccc(NC(=O)CC2C(=O)N(Cc3ccco3)C(=S)N2C(C)C)cc1` (stereo not given), with 12%; and `COC(=O)C1=C(C)N(Cc2ccco2)C(=O)/C1=C\c1ccc([N+](=O)[O-])cc1`, with 31.3%. On to `COc1ccc(-n2c(C)cc(/C=C3\SC(=S)N(Cc4ccco4)C3=O)c2C)cc1`, for which the inhibition was 2.87%.

As for `COC(=O)C1=C(C)N(Cc2ccco2)C(=O)/C1=C\c1ccc(N(C)C)cc1`, the inhibition was 3.05%. In the case of `COc1ccc(N2C(=O)CC(c3cc(OC)c(OC)c(OC)c3)CC2=O)cc1` it was 8.69%; in that of `COC(=O)c1nn(-c2nc(-c3ccc(OC)c(OC)c3)cc(C(F)(F)F)n2)cc1[N+](=O)[O-]`, 9.35%; in that of `COc1ccc(Sc2ccc(/C=C3\C(=O)NN(c4ccccc4)C3=O)o2)cc1`, 32.2%. On to `O=C1NN(c2ccccc2)C(=O)/C1=C/c1ccc(Sc2ccc(Cl)cc2)o1`, for which the inhibition was 11.2%.

Turning to `O=C1NN(c2cccc(Br)c2)C(=O)/C1=C/c1ccc(-c2cc([N+](=O)[O-])ccc2O)o1`, the inhibition is 38.2%.

`COC(=O)c1ccc(N2NC(=O)/C(=C/c3ccc(-c4ccc(Cl)c(C(=O)O)c4)o3)C2=O)cc1`: the inhibition is 37%. Then `O=C1NN(c2ccc(Cl)c(Cl)c2)C(=O)/C1=C/c1ccc(-c2ccccc2C(=O)O)o1`, with 28.4%; and `Cc1ccc(Sc2ccc(/C=C3/C(=O)NN(c4ccccc4)C3=O)o2)cc1`, with 20.1%. Take `N=C1/C(=C\c2ccc(-c3cc(Cl)cc(Cl)c3)o2)C(=O)N=C2SC=C(c3ccccc3)N12`: the inhibition was -1.62%. Consider `N=C1/C(=C\c2ccc(-c3cccc(Cl)c3)o2)C(=O)N=C2SC=C(c3ccccc3)N12`, for which the inhibition was 7.39%. In the case of `COc1ccccc1N1CCN(CC(O)c2ccccc2)CC1` (stereo not given) it was -5.22%.

Regarding `CC(=O)Nc1nc2ccc(S(=O)(=O)N3CCCCC3)cc2s1`, the inhibition was 11.1%. For `CCSC1=NCCN1S(=O)(=O)c1ccc(NC(C)=O)cc1`, the inhibition is 4.92%.

On to `CN(C(=O)c1ccc2c(c1)CCN2S(C)(=O)=O)c1ccccc1`, for which the inhibition is -0.23%.
